The panel holds about 83,000 compounds, 20% with a hit somewhere; the sample as a whole holds those more often.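 The endpoint reported here, percent growth, reads 100 for growth as untreated, 0 for no net growth and -100 for all cells dead.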 Values without a mark were called inactive. Activity calls are given as the source filed them. The calls were made as follows: active = growth percent below 10; inactive = the rest.

Among the test systems are EKVX NSCLC; SN12C renal; UO-31 renal; TK-10 renal; ACHN renal; CAKI-1 renal; A498 renal; CCRF-CEM leukemia; MOLT-4 leukemia; SR leukemia.
Holding throughout (experiment): NCI-60 one-dose screen, 48 h (100 = growth as untreated, 0 = no growth, -100 = all killed)
Holding throughout (conditions): 10 µM

Take `Cc1ccc(CC#N)cc1C`: the growth in the assay with EKVX NSCLC was 87.8%; in the assay with SN12C renal, 105%; in the assay on UO-31 renal, 94.4%; in the assay on TK-10 renal, 107%; with ACHN renal it was 94.6%; in the assay with CAKI-1 renal, 45.3%. Besides, the growth was 136% in the assay on A498 renal, 128% in the assay on CCRF-CEM leukemia and 93.9% in the assay on MOLT-4 leukemia.

`COc1cccc(C2C3=C(COC3=O)N(CCO)c3cc(OC)ccc32)c1` (stereo not drawn): the growth in the assay with EKVX NSCLC is 40.5%; in the assay on SN12C renal, 27%; in the assay with UO-31 renal it was 50.4%; in the assay on TK-10 renal, 51.8%; with ACHN renal it was 31.9%; in the assay with CAKI-1 renal, 36.7%. Also, the growth in the assay on A498 renal is -6.88% (active); in the assay with CCRF-CEM leukemia, 15%; with MOLT-4 leukemia it was 19%; with SR leukemia it was 22.3%.

Consider `COc1ccc(NC(=O)CSc2nc3ccccc3c(=O)n2CCc2ccccc2)cc1`, for which the growth in the assay on EKVX NSCLC was 75.2%; with SN12C renal it was 79%; in the assay with UO-31 renal, 90.2%; in the assay with TK-10 renal, 109%; in the assay with ACHN renal, 93.4%; with CAKI-1 renal it was 87.5%. Also, in the assay with A498 renal, the growth is 101%.

As to `O=C(Nc1ccncc1)C(=O)c1cn(S(=O)(=O)c2cccc3ccccc23)c2ccccc12`, the growth with EKVX NSCLC is 46.9%; in the assay with SN12C renal, 92%; in the assay with UO-31 renal, 58.5%; with TK-10 renal, 88.3%; in the assay with ACHN renal, 87.2%; in the assay on CAKI-1 renal, 60.4%. Further, the growth in the assay on A498 renal is 80%; with CCRF-CEM leukemia it was 59.5%; in the assay on MOLT-4 leukemia, 69%; with SR leukemia it was 21.2%.

As for `O=C(/C(=C/c1ccccc1)CN1CCCCC1)c1ccccc1`, the growth with EKVX NSCLC is 6.23% (active); with SN12C renal, -47.5% (active); in the assay with UO-31 renal it was -93.8% (active); in the assay on TK-10 renal, -41.3% (active); with ACHN renal, -59.3% (active); in the assay on CAKI-1 renal, -3.31% (active). In addition, the growth in the assay with A498 renal was -77.1% (active); in the assay on CCRF-CEM leukemia, 7.4% (active); in the assay with MOLT-4 leukemia it was 3.27% (active); in the assay with SR leukemia, -12.4% (active).

With `NC(=O)SCC(=O)Nc1ccc(S(N)(=O)=O)cc1`, the growth was 112% in the assay on EKVX NSCLC; 95.6% with SN12C renal; 86.4% with UO-31 renal; 106% in the assay with TK-10 renal; 112% in the assay on ACHN renal; 104% in the assay with CAKI-1 renal. The growth was 100% in the assay with A498 renal, 106% in the assay with CCRF-CEM leukemia and 113% with MOLT-4 leukemia.

In the case of `COc1ccc2c(c1)sc1nc(-c3ccccc3)c(-c3ccc(O)c(OC)c3)n12`, the growth was 88.4% in the assay on EKVX NSCLC; 96.3% in the assay with SN12C renal; 99.8% in the assay on UO-31 renal; 120% in the assay with TK-10 renal; 101% in the assay with ACHN renal; 77.5% with CAKI-1 renal. In addition, the growth in the assay with A498 renal was 76.6%; in the assay on CCRF-CEM leukemia it was 78.1%; in the assay with MOLT-4 leukemia, 71.2%; in the assay on SR leukemia it was 17.2%.

Turning to `O=C(Nc1ccc(Cl)c(Cl)c1)Nc1c(Oc2ccc(Cl)c(Cl)c2)ccc(Cl)c1S(=O)(=O)O`, the growth in the assay with EKVX NSCLC was 38.2%; in the assay with SN12C renal, 36.4%; in the assay with UO-31 renal, 21.2%; in the assay with TK-10 renal, 25.3%; with ACHN renal, 61.2%; in the assay on CAKI-1 renal, 12.1%. Further, the growth with A498 renal is -13.3% (active); in the assay on CCRF-CEM leukemia, 13.5%; in the assay with MOLT-4 leukemia, 25%; in the assay with SR leukemia, 1.34% (active).

For the compound `O=C(Nc1ccncc1)C(=O)c1cn(S(=O)(=O)c2ccc(F)cc2)c2ccccc12`, the growth was 52.1% in the assay on EKVX NSCLC; 41.9% with SN12C renal; 20.6% in the assay on UO-31 renal; 79% in the assay with TK-10 renal; 57.7% with ACHN renal; 52.9% in the assay with CAKI-1 renal. The growth in the assay with A498 renal was 66.2%; in the assay on CCRF-CEM leukemia, 43.6%; in the assay with MOLT-4 leukemia it was 25.7%.

`COc1ccc(-c2ccc3cc(C(=O)Nc4ccc(O)c(C(=O)/C=C/c5cc(OC)c(OC)c(OC)c5)c4)ccc3c2)cc1`: the growth is 101% in the assay on EKVX NSCLC; 92.6% with SN12C renal; 59.6% in the assay on UO-31 renal; 100% with TK-10 renal; 96.3% in the assay with ACHN renal; 86.6% with CAKI-1 renal. The figures for the growth in the assay on A498 renal, in the assay with CCRF-CEM leukemia and in the assay on MOLT-4 leukemia were 91.2%, 53.8% and 69.6%, respectively.

On to `COc1ccc(C2=NN(C(=O)c3ccc(S(C)(=O)=O)cc3)C(c3ccc(OC)c(OC)c3)C2)c(OC)c1` (stereo not drawn), for which the growth in the assay with EKVX NSCLC is 98.7%; in the assay on SN12C renal, 100%; with UO-31 renal, 74.9%; in the assay on TK-10 renal it was 116%; with ACHN renal, 102%; in the assay on CAKI-1 renal it was 93.1%. Also, the growth was 98.5% in the assay on A498 renal, 103% in the assay with CCRF-CEM leukemia, 92.2% with MOLT-4 leukemia and 97.2% in the assay with SR leukemia.

On to `C[N+](C)(C)c1ncnc2nc[nH]c12`, for which the growth with EKVX NSCLC is 89.1%; with SN12C renal it was 108%; with UO-31 renal, 84%; in the assay on TK-10 renal, 103%; in the assay with ACHN renal, 91.1%; in the assay on CAKI-1 renal, 83%. Besides, the growth in the assay with A498 renal is 98.3%; with CCRF-CEM leukemia, 102%; in the assay with MOLT-4 leukemia, 98.6%; in the assay on SR leukemia, 78.4%.

Consider `COc1ccc(-c2nc3ccccn3c2-c2nnc(-c3cc(OC)c(OC)c(OC)c3)o2)cc1`, for which the growth was 71% in the assay on EKVX NSCLC; 69.7% in the assay on SN12C renal; 77.7% in the assay with UO-31 renal; 77.9% with TK-10 renal; 49.4% in the assay on ACHN renal; 80.1% in the assay with CAKI-1 renal. Besides, the growth in the assay with A498 renal is 48.2%; in the assay on CCRF-CEM leukemia, 88.4%; in the assay on MOLT-4 leukemia, 92.1%; with SR leukemia it was 37.7%.

In the case of `O=C1OCC2=C1C(c1cccc(Br)c1)c1cc3c(cc1N2CCO)CCC3` (stereo not drawn), the growth in the assay with EKVX NSCLC is 47.7%; with SN12C renal it was 21.2%; in the assay on UO-31 renal, 33.9%; with TK-10 renal, 62.6%; in the assay with ACHN renal, 20.9%; with CAKI-1 renal, 20.8%. Moreover, the growth was -11.2% (active) in the assay on A498 renal, 8.55% (active) in the assay with CCRF-CEM leukemia, 14.1% with MOLT-4 leukemia and 28.5% in the assay with SR leukemia.
